From PubChem BioAssay AID1347041 (National Center for Advancing Translational Sciences (NCATS), 2019)
“And” between values parts separate entries of the source, which are not always exact repeats. Equal values may be shown once. Among all 480,000 compounds or so, about 740 (0.15%) were called active. Rule as the data show it: active = activity change below about -30%; inconclusive = mostly about -25% to -30%; inactive = weaker than that. The full list was thinned out, with actives kept by preference. Some structures have more than one record in an assay (separate samples or runs), and their calls can disagree.

biological target: L-lactate dehydrogenase A chain (Homo sapiens) (UniProt P00338); experiment: qHTS assay for inhibitors of human lactate dehydrogenase; conditions: purified LDHA, NADH/diaphorase-resazurin fluorescence; stronger effect = lower value;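 also: values are at about 110 or 230 µM; plate controls were DMSO wells for no effect and wells without enzyme for full effect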
Procedure, shortened: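 LDH5 2 nM; NADH 0.06 mM, pyruvate 0.2 mM; 200 mM Tris pH 7.4, EDTA, Tween-20; 5 min RT. Detection: diaphorase 0.133 mg/mL + resazurin 37 µM, fluorescence ex540/em590 at 0 and 20 min; normalized to enzyme-free and DMSO wells.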

Row | SMILES | activity change
1 | CCc1nc2nc(C)cc(Nc3ccc(F)c(Cl)c3)n2n1 | -6.31% (inactive)
2 | O=C(O)CCC(=O)Nc1ccc2c(C(C(=O)O)N3CCN(c4ccccc4)CC3)c[nH]c2c1 (stereo not given) | -5.22% (inactive)
3 | COc1ccc(NC(=O)CN(C)C(=O)c2nc(-c3ccccc3)oc2C)cc1 | 7.53% (inactive)
4 | CCCOc1ccc(N2C(=O)CC(N(CCc3ccc(S(N)(=O)=O)cc3)C(C)=O)C2=O)cc1 (stereo not given) | -18% (inactive)
5 | Cc1ccc(NC(=O)C2=Cc3sc4c(c3CS2)CCCC4)c(C)c1 | 4.96% (inactive)
6 | Cc1ccc(NC(=O)C(Sc2nnnn2C2CCCC2)c2ccccc2)cc1 (stereo not given) | 11.6% (inactive)
7 | Fc1ccc(-n2c(Cc3ccccc3)nnc2SCc2ccc(Br)cc2)cc1 | 11.5% (inactive)
8 | NC(=O)c1ccc(NC(=O)CCc2ncc(-c3c(F)cccc3F)o2)cc1 | -1.68% (inactive)
9 | O=C(CSc1ccccc1F)c1ccc2c(c1)-c1ccccc1C2 | 10.6% (inactive)
10 | Cc1nc(-c2ccc(F)cc2)c(CC(=O)N2CCN(S(=O)(=O)c3ccc(F)cc3)CC2)s1 | 7.31% (inactive) and -4.86% (inactive)
11 | CC(N)c1cccc([N+](=O)[O-])c1 (stereo not given) | 8.12% (inactive)
12 | CCOC(=O)c1cc(S(=O)(=O)Nc2cccc(C)c2C)[nH]n1 | -1.21% (inactive)
13 | O=C(COc1ccccc1F)Nc1ccc(C(=O)OCc2cc(=O)n3nc(C4CC4)sc3n2)cc1 | 0.0167% (inactive)
14 | O=C(C(c1ccccc1)N1CCN(S(=O)(=O)c2cccs2)CC1)N1CCCCC1 (stereo not given) | 1.33% (inactive)
15 | CC(=O)c1c(C)[nH]c(C)c1C | -0.832% (inactive)
16 | c1ccc(-c2nc(-c3ccc4c(c3)OCCCO4)cs2)nc1 | 5.7% (inactive)
17 | CCn1c(SCc2ccc(F)cc2Cl)nnc1-c1ccccn1 | -9.31% (inactive)
18 | CCN(CC(=O)Nc1cccc(S(=O)(=O)N2CCCCC2)c1)Cc1ccccc1 | -5.08% (inactive)
19 | O=C1CCCC2=C1C(c1cccnc1)CC(=O)N2c1ccccc1C(F)(F)F (stereo not given) | 0.301% (inactive)
20 | Cc1cc2oc(=O)cc(CN3CCCCCCC3)c2cc1C | 3.97% (inactive)

Row | SMILES | activity change
21 | CSc1nnc([C@H](CC(C)C)NC(=O)OC(C)(C)C)o1 | -6.07% (inactive)
22 | N#C/C(=C/c1ccccc1)c1ccc(C(F)(F)F)cn1 | -3.61% (inactive)
23 | CC(=O)[C@@H]1SC(N)=C(C#N)[C@H]1c1cccs1 | 12.5% (inactive)
24 | CCCn1c(SC(C)C(=O)c2ccc(Cl)cc2)n[nH]c1=O (stereo not given) | 1.73% (inactive)
25 | Cc1ccc(C)c(N2CCN(C(=O)CCS(=O)(=O)c3cccc4nsnc34)CC2)c1 | 0.345% (inactive)
26 | COCCN1C(=O)C(=O)/C(=C(/O)c2ccc3c(c2)OCCO3)C1c1cccc(O)c1 (stereo not given) | 9.53% (inactive)
27 | O=[N+]([O-])c1cc(S(=O)(=O)Nc2ccc(Cl)cc2)ccc1N/N=C/c1ccccc1C(F)(F)F | 3.88% (inactive)
28 | CC1=C/C(=N\NC(N)=S)C(C)C1 (stereo not given) | 1.95% (inactive)
29 | O=C(O)C(Br)Cc1ccc(Cl)cc1Cl (stereo not given) | 27.6% (inactive)
30 | Cc1ccccc1CC(=O)Nc1ccc(N2CCOCC2)c(Cl)c1 | -4.8% (inactive)
31 | Cc1ccccc1CSc1nc(=O)c2c(n1C)NC(=O)CC2c1ccc(OCC(N)=O)cc1 (stereo not given) | 2.91% (inactive)
32 | O=C(N/N=C/c1ccccc1Cl)c1ccc(Cl)s1 | 5.95% (inactive)
33 | CC(=O)Nc1cccc(NC(=O)c2nc(-c3ccccc3)oc2C)c1 | -3.27% (inactive)
34 | O=C(CSc1nnnn1C1CCCC1)N1CCCC1c1ccc2c(c1)OCCCO2 (stereo not given) | -4.78% (inactive)
35 | Cc1nn(CC(=O)Nc2ccc3c(c2)nc2n3CCN(C)C2)c(=O)c2ccccc12 | 2.93% (inactive)
36 | CC1=C(C(=O)Nc2cccc(C)c2C)C(c2ccc(C)cc2)NC(=O)N1 (stereo not given) | -9.14% (inactive)
37 | CCCc1cc(=O)oc2cc(OC(C)C(=O)Nc3cccc(C(C)=O)c3)ccc12 (stereo not given) | 1.35% (inactive)
38 | CC(=O)c1ccc(S(=O)(=O)NCc2nnnn2-c2ccccc2)cc1 | -5.01% (inactive)
39 | Cn1ccnc1Sc1nc2c(c(=O)n(C)c(=O)n2C)n1Cc1ccc(F)cc1 | 1.87% (inactive)
40 | CCCn1nc(C(=O)Nc2ccc(OC)c(NC(C)=O)c2)c2ccccc2c1=O | -2.1% (inactive)

Row | SMILES | activity change
41 | Cc1cc(C)c(S(=O)(=O)c2ccccc2)c(OC(=O)c2c(F)cccc2Cl)n1 | -58% (active)
42 | CCN(CC(=O)Nc1ccc(S(=O)(=O)N2CCCC2)cc1)CC(=O)Nc1cccc(OC)c1 | -38.2% (active)
43 | O=C(O)Cc1ccc(F)c2ccccc12 | 2.09% (inactive)
44 | Cc1cc(C)cc(Nc2nc3ccccc3nc2NS(=O)(=O)c2ccccc2)c1 | -9.61% (inactive)
45 | O=C(O)CCC(=O)O | 0.526% (inactive)
46 | CCc1nn2c(=O)cc(CN(CC)Cc3ccc(OCc4ccccc4)cc3)nc2s1 | -24.3% (inactive)
47 | O=C(Cc1ccsc1)NCCc1ccccc1 | -0.295% (inactive)
48 | Cc1cccc(/C=C/C(=O)c2cccs2)c1 | 7.28% (inactive)
49 | CCCCCCCCCOc1ccc(C(=O)c2ccccc2)cc1 | 2.28% (inactive)
50 | Cc1cc(-c2nc3ncccc3o2)ccc1NC(=O)CC12CC3CC(CC(C3)C1)C2 | -0.587% (inactive)
51 | COc1ccc(-c2csc(-c3cc4c([nH]c3=O)CC(c3ccco3)CC4=O)n2)cc1F (stereo not given) | 6.35% (inactive)
52 | CCCn1c(N2CCN(C(=O)c3cccc(OC)c3)CC2)nc2sc3c(c2c1=O)CCCC3 | -1.23% (inactive)
53 | CCN(c1ccccc1)c1nnc(NC(=O)Nc2ccccc2OC)s1 | -2.61% (inactive)
54 | CC(=O)Nc1cccc(NC(=O)c2cnn(-c3ccccc3F)c2C(F)(F)F)c1C | 9.39% (inactive)
55 | Cc1[nH]c2ccccc2c1C(=O)C(C)Sc1ccc2c(c1)OCCCO2 (stereo not given) | 7.43% (inactive)
56 | O=C(COc1ccccc1F)OCc1cc(=O)n2nc(C3CCCCC3)sc2n1 | -0.186% (inactive) and -35% (active)
57 | O=C(c1ccc[nH]1)c1cc2cc(Br)ccc2o1 | -2.8% (inactive)
58 | O=C(NC1CCCC1)c1nc(-c2cccc3[nH]ccc23)no1 | -3.9% (inactive)
59 | CC(=O)Nc1ccc(S(=O)(=O)NC2(C(F)(F)F)C(=O)Nc3c2c(=O)[nH]c(=O)n3Cc2ccccc2)cc1 (stereo not given) | -3.74% (inactive)
60 | Cc1ccc(-c2nc(CS(=O)CC(=O)Nc3ccc(C)c(C)c3)cs2)cc1 (stereo not given) | 0.528% (inactive)
